Measured values as given in PubChem BioAssay AID1159580 (chemical genetic matrix, 2015).
The whole screen tested about 5,500 compounds, of which about 2,000 (36%) were called active. Roughly 18% stayed inconclusive and do not appear here. Cut-off read from the data, not from the text of the source: active = normalized growth mostly below about 0.91 (no sharp cut-off); inconclusive = no clear call, values can overlap the other calls; inactive = mostly above about 0.92. The list shows a part of the results.

Assay: chemical genetic growth profiling, strain panel (AID 1159580);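 note: tested at 20 µM; growth read once vehicle control cultures reached saturation at 30 °C; 1 = growth at the plate median or of vehicle wells; lower values mean less growth of the strain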
Details: S. cerevisiae deletion strains, growth OD
[1] = locus YDL101C, strain DUN1, active compounds read low
[2] = locus YHR030C, strain SLT2, active compounds read low
[3] = locus YJR075W, strain HOC1, active compounds read low
[4] = locus YNL322C, strain KRE1, active compounds read low
[5] = locus YPL055C, strain LGE1, active compounds read low
[6] = locus YPL241C, strain CIN2, active compounds read low

Measured: normalized growth

Clc1ccc(Sc2ncnc3ccsc23)cc1
active: locus YAL013W, strain DEP1, active compounds read low 0.919 | locus YBR229C, strain ROT2, active compounds read low 0.893 | locus YEL061C, strain CIN8, active compounds read low 0.81 | locus YGR078C, strain PAC10, active compounds read low 0.885 | [2] 0.502 | locus YHR087W, strain rtc3, active compounds read low 0.809 | locus YJR043C, strain POL32, active compounds read low 0.866 | [3] 0.768 | locus YKL190W, strain CNB1, active compounds read low 0.863 | locus YLR058C, strain SHM2 (second series), active compounds read low 0.877 | locus YLR085C, strain ARP6, active compounds read low 0.352 | locus YML094W, strain GIM5, active compounds read low 0.814 | locus YMR219W, strain ESC1, active compounds read low 0.885 | locus YNL153C, strain GIM3, active compounds read low 0.924 | locus YNL298W, strain CLA4 (second series), active compounds read low 0.777 | [4] 0.922 | locus YNR030W, strain Alg12, active compounds read low 0.705 | locus YOL006C, strain TOP1, active compounds read low 0.516 | [5] 0.682 | [6] 0.66 | locus YPR135W, strain CTF4, active compounds read low 0.451
inactive: [1] 0.959 | locus YDR150W, strain NUM1, active compounds read low 0.911 | locus YLR039C, strain RIC1, active compounds read low 0.941 | locus YLR262C, strain YPT6, active compounds read low 1.1 | locus YMR263W, strain SAP30, active compounds read low 0.94 | locus YNL128W, strain TEP1, active compounds read low 0.934

Clc1ccc(SCc2ccsc2-c2ncns2)cc1
inactive: locus YAR019C, strain CDC15, active compounds read low 0.98 | locus YBL105C, strain PKC1, active compounds read low 0.968 | locus YBR135W, strain CKS1, active compounds read low 0.967 | locus YBR136W, strain MEC1, active compounds read low 0.968 | locus YBR160W, strain CDC28, active compounds read low 0.975 | locus YDL017W, strain CDC7, active compounds read low 0.97 | locus YDL028C, strain MPS1, active compounds read low 0.971 | [1] 0.954 | locus YDL108W, strain KIN28, active compounds read low 0.967 | locus YDL132W, strain cdc53, active compounds read low 0.968 | locus YDL214C, strain PRR2, active compounds read low 0.965 | locus YDR052C, strain DBF4, active compounds read low 0.976 | locus YDR054C, strain cdc34, active compounds read low 0.964 | locus YDR226W, strain ADK1, active compounds read low 0.968 | locus YDR477W, strain SNF1, active compounds read low 0.951 | locus YER123W, strain YCK3, active compounds read low 0.897 | locus YER133W, strain GLC7, active compounds read low 0.961 | locus YFL009W, strain cdc4, active compounds read low 0.964 | locus YFL029C, strain CAK1, active compounds read low 0.969 | locus YFR003C, strain YPI1, active compounds read low 0.967 | locus YFR019W, strain FAB1, active compounds read low 0.906 | locus YFR028C, strain CDC14, active compounds read low 0.96 | locus YGR040W, strain KSS1, active compounds read low 0.946 | locus YGR052W, strain FMP48, active compounds read low 1.04 | locus YGR092W, strain DBF2, active compounds read low 0.914 | [2] 0.933 | locus YHR079C, strain IRE1, active compounds read low 0.958 | locus YHR082C, strain KSP1, active compounds read low 1 | locus YHR205W, strain SCH9, active compounds read low 0.923 | locus YIL147C, strain SLN1, active compounds read low 0.973 | locus YJL095W, strain BCK1, active compounds read low 0.972 | locus YJL128C, strain PBS2, active compounds read low 0.961 | locus YJL157C, strain FAR1, active compounds read low 0.963 | locus YJR016C, strain ILV3, active compounds read low 0.977 | locus YJR066W, strain TOR1 (second series), active compounds read low 0.933 | locus YJR066W, strain TOR1, active compounds read low 0.955 | locus YKL048C, strain ELM1, active compounds read low 0.971 | locus YKL067W, strain YNK1, active compounds read low 0.972 | locus YKL101W, strain HSL1, active compounds read low 0.976 | locus YKL193C, strain SDS22, active compounds read low 0.969 | locus YKL203C, strain TOR2, active compounds read low 0.992 | locus YLR113W, strain HOG1, active compounds read low 0.923 | locus YLR133W, strain CKI1, active compounds read low 0.973 | locus YLR403W, strain SFP1, active compounds read low 0.927 | locus YML070W, strain DAK1, active compounds read low 0.963 | locus YMR001C, strain CDC5, active compounds read low 0.968 | locus YMR205C, strain PFK2 (second series), active compounds read low 0.955 | locus YMR277W, strain FCP1, active compounds read low 0.973 | locus YNL006W, strain LST8, active compounds read low 0.969 | locus YNL020C, strain ARK1, active compounds read low 0.975 | locus YNL161W, strain CBK1, active compounds read low 0.972 | locus YNL183C, strain NPR1, active compounds read low 0.947 | locus YNL207W, strain RIO2, active compounds read low 0.981 | locus YNL222W, strain SSU72, active compounds read low 0.977 | locus YNL307C, strain MCK1 (second series), active compounds read low 0.948 | locus YOL078W, strain AVO1, active compounds read low 0.975 | locus YOL136C, strain PFK27, active compounds read low 0.966 | locus YOR061W, strain CKA2, active compounds read low 0.947 | locus YOR119C, strain RIO1, active compounds read low 0.958 | locus YOR231W, strain MKK1, active compounds read low 0.964 | locus YOR329C, strain SCD5, active compounds read low 0.975 | locus YPL031C, strain PHO85, active compounds read low 0.947 | locus YPL153C, strain RAD53, active compounds read low 0.958 | locus YPL204W, strain HRR25, active compounds read low 0.934 | locus YPL209C, strain IPL1, active compounds read low 0.972 | locus YPL256C, strain CLN2, active compounds read low 0.916 | locus YPR025C, strain CCL1, active compounds read low 0.968 | locus YPR106W, strain ISR1, active compounds read low 0.977 | locus YPR111W, strain DBF20, active compounds read low 0.971 | strain NNK1, active compounds read low 0.974 | strain TSCII, active compounds read low 0.968

COc1cc(CC(C)N)c(OC)cc1I (stereo unspecified)
inactive: locus YAL040C, strain CLN3, active compounds read low 0.975 | locus YCL061C, strain MRC1 (second series), active compounds read low 1 | locus YDR363W, strain ESC2, active compounds read low 1.04 | locus YER002W, strain NOP16, active compounds read low 1.03 | [3] 1.01 | locus YMR307W, strain GAS1, active compounds read low 0.996 | locus YNL175C, strain NOP13, active compounds read low 0.995 | locus YNL197C, strain WHI3, active compounds read low 1.02 | locus YNL224C, strain SQS1, active compounds read low 0.997 | [4] 1 | locus YOR083W, strain WHI5 (second series), active compounds read low 0.984 | [5] 1.03 | [6] 0.991
